# Laboratory results published in PubChem BioAssay AID1159580 (chemical genetic matrix, 2015).
# The whole screen tested about 5,500 compounds, of which about 2,000 (36%) were called active. Roughly 18% stayed inconclusive and do not appear here. The list shows a part of the results. A number with no mark means an inactive call. Cut-off read from the data, not from the text of the source: active = normalized growth mostly below about 0.91 (no sharp cut-off); inconclusive = no clear call, values can overlap the other calls; inactive = mostly above about 0.92.
# Test: chemical genetic growth profiling, strain panel (AID 1159580);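 note: tested at 20 µM; growth read once vehicle control cultures reached saturation at 30 °C; 1 = growth at the plate median or of vehicle wells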
# Details: S. cerevisiae deletion strains, growth OD
smiles,measurement,setting,value
O=C(Nc1ccc(F)cc1F)c1cc(Cl)c(-n2cccc2)c(Cl)c1,normalized growth,"locus YAR019C, strain CDC15, stronger effect = lower value",0.975
same,normalized growth,"locus YBL105C, strain PKC1, stronger effect = lower value",0.972
same,normalized growth,"locus YBR135W, strain CKS1, stronger effect = lower value",0.971
same,normalized growth,"locus YBR136W, strain MEC1, stronger effect = lower value",0.969
same,normalized growth,"locus YBR160W, strain CDC28, stronger effect = lower value",0.973
same,normalized growth,"locus YDL017W, strain CDC7, stronger effect = lower value",0.974
same,normalized growth,"locus YDL028C, strain MPS1, stronger effect = lower value",0.969
same,normalized growth,"locus YDL101C, strain DUN1, stronger effect = lower value",0.984
same,normalized growth,"locus YDL108W, strain KIN28, stronger effect = lower value",0.974
same,normalized growth,"locus YDL132W, strain cdc53, stronger effect = lower value",0.976
same,normalized growth,"locus YDL214C, strain PRR2, stronger effect = lower value",0.942
same,normalized growth,"locus YDR052C, strain DBF4, stronger effect = lower value",0.98
same,normalized growth,"locus YDR054C, strain cdc34, stronger effect = lower value",0.961
same,normalized growth,"locus YDR226W, strain ADK1, stronger effect = lower value",0.97
same,normalized growth,"locus YDR477W, strain SNF1, stronger effect = lower value",0.936
same,normalized growth,"locus YER123W, strain YCK3, stronger effect = lower value",0.905
same,normalized growth,"locus YER133W, strain GLC7, stronger effect = lower value",0.898
same,normalized growth,"locus YFL009W, strain cdc4, stronger effect = lower value",0.97
same,normalized growth,"locus YFL029C, strain CAK1, stronger effect = lower value",0.967
same,normalized growth,"locus YFR003C, strain YPI1, stronger effect = lower value",0.975
same,normalized growth,"locus YFR019W, strain FAB1, stronger effect = lower value",0.944
same,normalized growth,"locus YFR028C, strain CDC14, stronger effect = lower value",0.977
same,normalized growth,"locus YGR040W, strain KSS1, stronger effect = lower value",0.94
same,normalized growth,"locus YGR052W, strain FMP48, stronger effect = lower value",0.984
same,normalized growth,"locus YGR092W, strain DBF2, stronger effect = lower value",0.942
same,normalized growth,"locus YHR030C, strain SLT2, stronger effect = lower value",0.784 (active)
same,normalized growth,"locus YHR079C, strain IRE1, stronger effect = lower value",0.864
same,normalized growth,"locus YHR082C, strain KSP1, stronger effect = lower value",1.05
same,normalized growth,"locus YHR205W, strain SCH9, stronger effect = lower value",0.911
same,normalized growth,"locus YIL147C, strain SLN1, stronger effect = lower value",0.976
same,normalized growth,"locus YJL095W, strain BCK1, stronger effect = lower value",0.866
same,normalized growth,"locus YJL128C, strain PBS2, stronger effect = lower value",0.953
same,normalized growth,"locus YJL157C, strain FAR1, stronger effect = lower value",0.934
same,normalized growth,"locus YJR016C, strain ILV3, stronger effect = lower value",0.985
same,normalized growth,"locus YJR066W, strain TOR1 (second series), stronger effect = lower value",0.869
same,normalized growth,"locus YJR066W, strain TOR1, stronger effect = lower value",0.993
same,normalized growth,"locus YKL048C, strain ELM1, stronger effect = lower value",0.953
same,normalized growth,"locus YKL067W, strain YNK1, stronger effect = lower value",0.928
same,normalized growth,"locus YKL101W, strain HSL1, stronger effect = lower value",0.929
same,normalized growth,"locus YKL193C, strain SDS22, stronger effect = lower value",0.983
same,normalized growth,"locus YKL203C, strain TOR2, stronger effect = lower value",0.968
same,normalized growth,"locus YLR113W, strain HOG1, stronger effect = lower value",0.788 (active)
same,normalized growth,"locus YLR133W, strain CKI1, stronger effect = lower value",0.942
same,normalized growth,"locus YLR403W, strain SFP1, stronger effect = lower value",0.902
same,normalized growth,"locus YML070W, strain DAK1, stronger effect = lower value",0.925
same,normalized growth,"locus YMR001C, strain CDC5, stronger effect = lower value",0.973
same,normalized growth,"locus YMR205C, strain PFK2 (second series), stronger effect = lower value",0.959
same,normalized growth,"locus YMR277W, strain FCP1, stronger effect = lower value",0.963
same,normalized growth,"locus YNL006W, strain LST8, stronger effect = lower value",0.977
same,normalized growth,"locus YNL020C, strain ARK1, stronger effect = lower value",0.911
same,normalized growth,"locus YNL161W, strain CBK1, stronger effect = lower value",0.967
same,normalized growth,"locus YNL183C, strain NPR1, stronger effect = lower value",0.951
same,normalized growth,"locus YNL207W, strain RIO2, stronger effect = lower value",0.97
same,normalized growth,"locus YNL222W, strain SSU72, stronger effect = lower value",0.977
same,normalized growth,"locus YNL307C, strain MCK1 (second series), stronger effect = lower value",0.926
same,normalized growth,"locus YOL078W, strain AVO1, stronger effect = lower value",0.981
same,normalized growth,"locus YOL136C, strain PFK27, stronger effect = lower value",0.925
same,normalized growth,"locus YOR061W, strain CKA2, stronger effect = lower value",0.926
same,normalized growth,"locus YOR119C, strain RIO1, stronger effect = lower value",0.999
same,normalized growth,"locus YOR231W, strain MKK1, stronger effect = lower value",0.88
same,normalized growth,"locus YOR329C, strain SCD5, stronger effect = lower value",0.968
same,normalized growth,"locus YPL031C, strain PHO85, stronger effect = lower value",0.922
same,normalized growth,"locus YPL153C, strain RAD53, stronger effect = lower value",0.928
same,normalized growth,"locus YPL204W, strain HRR25, stronger effect = lower value",0.908
same,normalized growth,"locus YPL209C, strain IPL1, stronger effect = lower value",0.975
same,normalized growth,"locus YPL256C, strain CLN2, stronger effect = lower value",0.829 (active)
same,normalized growth,"locus YPR025C, strain CCL1, stronger effect = lower value",0.968
same,normalized growth,"locus YPR106W, strain ISR1, stronger effect = lower value",0.978
same,normalized growth,"locus YPR111W, strain DBF20, stronger effect = lower value",0.962
same,normalized growth,"strain NNK1, stronger effect = lower value",0.977
same,normalized growth,"strain TSCII, stronger effect = lower value",0.968
